Screens (PubChem)
Compounds with a hit are over-represented: about 3.6% of the library has one in this group of screens.
Pf apPOL inh: Pf-apPOL DNA polymerase inhibition; actives 0.25% (n = 210,000); inhibition, % at 10 µM; AID 1794808; Recombinant Pf-apPOL, molecular beacon fluorescence, 1.5 h
mHTT CaM bind: mHTT-calmodulin interaction abrogation; AlphaScreen His-mHTT/GST-CaM binding, luminescence; inhibition, % at 15 µM; actives 3.6% (n = 190,000); AID 1671202
Numbers stand for hits; - = inactive; . = no result given. Cut-off read from the data, not from the text of the source: active = inhibition above about 50%; inactive = the rest.

SMILES | Pf apPOL inh | mHTT CaM bind
O=C(c1ccc(-c2cccnc2)nc1)N1CCN(c2ccc(Cl)cc2)CC1 | - | -
O=C(Nc1cccc(Br)c1)c1ccc2nc(N3C(=O)CCC3=O)sc2c1 | - | 55.2
O=C1OCCN1C(=O)[C@H]1[C@H](c2ccc(Cl)cc2)C(c2ccccc2)=NN1c1ccccc1 | - | -
Cc1cccc(CN2Cc3cccc4c3[C@H](C=CC4)CC2=O)c1 | - | 100.3
O=C(NCC1(CO)CC1)c1ccc(Cl)c(Cl)c1 | - | -
CC1=NN(c2cccc(C(=O)O)c2)C(=O)/C1=C/c1ccc(-c2cc(Cl)ccc2Cl)o1 | - | -
CC1(C)CC(=O)C2=C(C1)N=C1c3ccccc3C(=O)C1C2c1cccc(F)c1 (stereo unspecified) | - | -
Cc1ccc(OCCCCn2ncc3ccccc3c2=O)c(C)c1 | - | -
O=C(NCCc1nc2ccccc2n1Cc1ccccc1F)c1cccs1 | - | -
Cc1ccc(Nc2nccc(C3CCCN(C(=O)C(C)(C)C)C3)n2)cc1 (stereo unspecified) | - | -
COCCNC(=O)c1ccc(C(C)C)cc1 | 67.4 | -
CCOc1cc(/C=C2\SC(=N)N(c3nonc3N)C2=O)ccc1O | 52 | -
COc1ccc(Nc2nc(-c3ccc(C)c(C)c3)cs2)cc1 | - | -
O=[N+]([O-])c1cccc(/C=C/c2nc(C=Nc3ccccc3)c(O)o2)c1 | - | -
O=C(NCc1ccccn1)c1ccc2c(c1)OCO2 | - | 100
O=C(Nc1nc(-c2ccccn2)cs1)c1ccc(S(=O)(=O)N2CCCCC2)cc1 | - | 100.0
O=C(Nc1ccc(N2CCCN(C(=O)C3CC3)CC2)cc1)c1cc(-c2ccccc2)on1 | - | -
O=C(c1cccs1)N1CCCC(c2ccnc(Nc3cccc(F)c3)n2)C1 (stereo unspecified) | - | 93
O=C(O)c1ncnc2nc[nH]c12 | . | 99
COc1cccc(Nc2ccccc2C)c1 | - | -
CC(=O)N1CCc2sc(C(=O)N3CCN(c4ccccc4F)CC3)cc2C1 | - | -
N#CC1(C#N)C2CCCCC23OC(=N)C1(C#N)C(c1ccncc1)O3 (stereo unspecified) | - | -
CCS(=O)(=O)c1ccc([N+](=O)[O-])s1 | - | -
CCOc1ccc(S(=O)(=O)Nc2ccc(I)cc2)cc1 | - | -
CCSc1nccc(=O)[nH]1 | - | -
SMILES | Pf apPOL inh | mHTT CaM bind
Cc1oc(C(C)C)nc1C(=O)N1CCN(C2CCN(C)CC2)CC1 | - | -
CCCSCCCNC(=O)C1CCCN(c2nc3ccccc3n(C)c2=O)C1 (stereo unspecified) | - | -
CCOC(=O)CNC(=O)N1CCC(n2c(-c3ccc(F)cc3)nc3cccnc32)C1 (stereo unspecified) | - | -
Cc1c(C(=O)NCc2ccccn2)oc2ccc(S(=O)(=O)N3CCCCC3)cc12 | - | 58
COc1ccccc1/C=C1\C(=O)Nc2ccc(Cl)cc21 | - | -
CCN1c2cc(C)ccc2-n2cccc2C12CCN(C(=O)NCc1ccc(F)cc1)CC2 | - | 93.1
COc1cc(C)c(-c2n[nH]c(C)c2Oc2ccccc2)c(O)c1 | - | -
CCn1cc2c3c(cccc31)CN(C(=O)c1ccco1)CC2 | - | -
Cc1c(Cl)cccc1N(CC(=O)Nc1ccc(F)c(Cl)c1)S(C)(=O)=O | - | 99
CC1(C(=O)NCCc2ccc(Cl)cc2)CC(=O)N=C2C=CC=CN21 (stereo unspecified) | - | -
O=C(Cc1ccccc1Cl)NCC(O)c1ccc(C(F)(F)F)cc1 (stereo unspecified) | - | -
Cc1cc(C(=O)Nc2ccccc2)c(C)o1 | - | -
CCOC(=O)N1CCc2nc(NC(=O)c3nc4ccccc4s3)sc2C1 | - | -
O=C(c1cccc(Br)c1)N1CCC2(C1)C(=O)Nc1ccccc12 (stereo unspecified) | - | -
COc1cc(NC(=O)C2CCN(c3nccnc3Oc3ccc(C)cc3)CC2)cc(OC)c1 | - | -
CCn1cc2c3c(cccc31)CN(C(=O)c1cccc(F)c1)CC2 | - | -
COc1cccc(CN2CCC3(CC2)N=C(c2ccccc2)C(=O)N3)c1 | - | 58
Cc1ccc(C2CC(c3ccccc3)n3ncnc3N2)cc1 (stereo unspecified) | - | -
O=C(CN1CCN(C(=O)Nc2ccc(Cl)cc2)CC1=O)NCc1ccccc1F | - | -
N[C@@H](Cc1ccc(O)c(O)c1)C(=O)O | - | .
CCC(=O)NC(c1ccccc1Cl)c1cc([N+](=O)[O-])c2cccnc2c1O (stereo unspecified) | - | 100
COc1ccc2[nH]cc(CN3CCC(C(=O)NC(C)c4ccc(F)cc4)CC3)c2c1 (stereo unspecified) | - | 68.0
Cn1nccc1C(=O)N1CCCCC1c1nc(-c2ccncc2)no1 (stereo unspecified) | - | -
CCOC(=O)N1CCc2nn(CC(=O)N3CCN(c4ccccc4F)CC3)c(=O)cc2C1 | - | -
CN(C)NC(=O)Nc1csnc1-c1c(Cl)cccc1Cl | - | .
SMILES | Pf apPOL inh | mHTT CaM bind
O=C1Nc2ccccc2C1=Nc1ccc(C(=O)c2ccccc2)cc1 | - | -
O=C1CC(Sc2nnnn2-c2ccccc2)C(=O)N1c1ccc([N+](=O)[O-])cc1 (stereo unspecified) | - | -
NC(=O)c1ccc(NC(=O)CN2CCN(C3c4ccccc4-c4ccccc43)CC2)cc1 | - | 59.0
c1ccc(-c2nc(SCC3COc4ccccc4O3)oc2-c2ccccc2)cc1 (stereo unspecified) | . | -
COc1ccc(-c2cc3nc4c(c(=O)n3[nH]2)CN(C(=O)NCc2ccc(F)cc2)CC4)cc1 | - | 58
O=S(=O)(NCCSCc1ccc(Cl)cc1)c1ccc2c(c1)OCCO2 | - | -
COc1cc(/C=C2/C(=O)N(c3ccc(C)c(Cl)c3)N=C2C)ccc1O | - | 52
Cc1ccc(C)c(N2CCC(C(=O)Nc3cccc(C(F)(F)F)c3)C2=O)c1 (stereo unspecified) | - | 79
COc1ccc(CNC(=O)c2cc3c(n2C)CCN(Cc2ccccc2)C3)cc1 | - | -
COc1ccccc1-c1nc(C2CCN(C(=O)Cc3cccc4ccccc34)CC2)no1 | - | -
CCN1/C(=C2\C(=O)N=C(C)N2c2ccccc2)C=Cc2ccc(C)cc21 | - | -
Cc1cccc(NC(=O)N2CCCC(CCC(=O)NCc3ccc4c(c3)OCO4)C2)c1 (stereo unspecified) | - | -
CC(=O)N1CCc2sc(C(=O)NCc3cccc(Cl)c3)cc2C1 | - | -
O=[N+]([O-])c1cc2c(cc1C=Nc1ccc(Cl)c(Cl)c1)OCO2 | - | -
Cc1ccc(N2C=C(C(=O)N3CCCCC3)S(=O)(=O)c3ccccc32)cc1Cl | - | -
COc1ccc(C=C2Oc3c(ccc4c3CN(Cc3ccccn3)CO4)C2=O)cc1 | - | 100
CCC[C@H]1[C@@H](OC(=O)NCCc2c[nH]c3ccccc23)CC[C@@]23CCCN2C(=O)CCC[C@@H]13 | - | 65
CCOc1ccc(NC(=O)N2CCC3(CC2)c2cccn2-c2ccc(C)cc2N3CC)cc1 | - | 51.7
